According to PubChem BioAssay (Tox21):
Inconclusive results are not listed. Active and inactive are the calls of the source. Unless noted, the call rests on the fitted dose curve; in most records, active means well fitted curve in the direction sought with a large enough effect in the repeat runs; inconclusive means weak or mixed curves; inactive means no such curve, though single readings can be large; an effect the other way counts as inactive or inconclusive.

Key:
[1] = qHTS assay for small molecule agonists of the p53 signaling pathway (AID 651631; calls by dose curve; further: nearly all actives have a fitted effect of over 15% in size)
Method in brief: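 We treat p53RE-bla HCT-116 cells with compounds for 16 h at 37 °C, add LiveBLAzer B/G FRET substrate for 2 h at room temperature, and measure fluorescence intensity.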

[2] = qHTS assay for small molecules that induce genotoxicity in human embryonic kidney cells expressing luciferase-tagged ATAD5 (AID 651632); further: nearly all actives have a fitted effect of over 15% in size
Method in brief: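 Concentration-response screen for ATAD5 upregulation in HEK293T luciferase reporter cells; 16 hr treatment at 37C, then luminescence after 30 min with Amplite at room temperature.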

[3] = qHTS assay for small molecule agonists of the p53 signaling pathway - cell viability (AID 651633; calls by dose curve;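 further: p53RE-bla HCT reporter cells with a stable beta-lactamase p53 reporter; series mostly up to about 83 µM; nearly all actives have a fitted effect of over 30% in size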)
Method in brief: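 p53RE-bla cells were treated with compound for 16 hours at 37 C. Cytotoxicity was then measured as CellTiter-Glo luminescence after 30 min at room temperature.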

[4] = qHTS assay for small molecules that induce genotoxicity in human embryonic kidney cells expressing luciferase-tagged ATAD5 - cell viability (AID 651634; calls by dose curve; further: nearly all actives have a fitted effect of over 25% in size)
Method in brief: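 15.5 hr compound or vehicle exposure of HEK293T cells expressing luciferase-tagged ATAD5 at 37C; live-cell protease activity is read by fluorescence after 30 min of CellTiter-Fluor.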

[5] = qHTS assay for small molecule disruptors of the mitochondrial membrane potential - cell viability (AID 720634; calls by dose curve;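 further: human HepG2 liver cancer cells; series mostly up to about 83 µM; nearly all actives have a fitted effect of over 20% in size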)
Method in brief: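 In this qHTS format, HepG2 cells plated overnight were pinned with compound, incubated 1 hr, and assayed for ATP luminescence with CellTiter-Glo after m-MPI dye addition.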

[6] = qHTS assay to test for compound auto fluorescence at 590 nm (red) in HepG2 cells (AID 720674)
Method in brief: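 HepG2 cells, 2,000 per well in MEM with 10% FBS, attached overnight at 37 C, then got 23 nL compound or DMSO. After 1 hr at 37 C, 5% CO2, red fluorescence was read at 540/590 nm against Rose Bengal sodium as reference.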

[7] = qHTS assay to test for compound auto fluorescence at 535 nm (green) in HepG2 cells (AID 720675)
[8] = qHTS assay to test for compound auto fluorescence at 460 nm (blue) in HEK293 cells (AID 720678)
Method in brief: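 Intrinsic compound fluorescence is recorded in live HEK293 cultures after overnight incubation at 37C, 5% CO2, using excitation 405 nm and emission 460 nm. Values are referenced to triamterene.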

[9] = qHTS assay to test for compound auto fluorescence at 590 nm (red) in HEK293 cells (AID 720679)
Method in brief: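 Red autofluorescence, HEK293 cells: 2,000 cells/well; attach 4-5 hr 37C; add 23 nL cpd or DMSO; incubate o/n 37C 5% CO2; read Ex540/Em590; Rose Bengal sodium reference.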

[10] = qHTS assay to test for compound auto fluorescence at 535 nm (green) in HEK293 cells (AID 720680)
[11] = qHTS assay to test for compound auto fluorescence at 460 nm (blue) in HEK293 cell free culture (AID 720681)
Method in brief: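 Compounds were added to cell-free DMEM with 10% FBS and fluorescence read directly. The blue channel used 405 nm excitation and 460 nm emission, with triamterene as the reference fluorophore.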

[12] = qHTS assay to test for compound auto fluorescence at 535 nm (green) in HEK293 cell free culture (AID 720682)
Method in brief: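 Green-channel intensity (Ex/Em 485/535 nm) was recorded from compound-treated wells containing only DMEM with 10% FBS. Fluorescein provided the equivalency standard.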

[13] = qHTS assay to test for compound auto fluorescence at 590 nm (red) in HEK293 cell free culture (AID 720683)
Method in brief: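 Cell-free wells of DMEM with 10% FBS received compound, and intrinsic fluorescence was read at excitation/emission 540/590 nm. Values expressed as equivalence to Rose Bengal sodium.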

[14] = qHTS assay to test for compound auto fluorescence at 590 nm (red) in HepG2 cell free culture (AID 720684)
Method in brief: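 Rose Bengal sodium served as the reference for red signal. Test compounds were dispensed into serum-containing MEM (10% FBS) without cells, and plates were read at 540/590 nm.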

[15] = qHTS assay to test for compound auto fluorescence at 460 nm (blue) in HepG2 cell free culture (AID 720685)
Method in brief: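 Cell-free plates of MEM plus 10% FBS received 23 nL compound or DMSO vehicle; blue-channel (405/460 nm) intensity scored against triamterene as reference fluorophore.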

[16] = qHTS assay to test for compound auto fluorescence at 535 nm (green) in HepG2 cell free culture (AID 720686)
[17] = qHTS assay to test for compound auto fluorescence at 460 nm (blue) in HepG2 cells (AID 720687)
Method in brief: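 HepG2 cells in MEM with 10% FBS, attached overnight at 37 C, were exposed to compound or DMSO for 1 hr at 37 C, 5% CO2. Blue fluorescence was read at 405/460 nm, with triamterene as reference fluorophore.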

[18] = qHTS assay for small molecule disruptors of the mitochondrial membrane potential (AID 720635)
Method in brief: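 HepG2 cells exposed to compound 1 hr at 37C, then Mito-MPS dye 30 min. Ratio read of aggregate (540/590 nm) versus monomer (490/535 nm) fluorescence.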

[19] = molecular target: Glucocorticoid receptor (Homo sapiens) (UniProt P04150); test: qHTS assay to identify small molecule agonists of the glucocorticoid receptor (GR) signaling pathway (AID 720691; active means well fitted activation curve with a large enough effect in the signal ratio in the repeat runs, not every such curve was filed as active; the % refers to the signal ratio)
Sequence of Glucocorticoid receptor (Homo sapiens) (P04150 whole entry, looked up): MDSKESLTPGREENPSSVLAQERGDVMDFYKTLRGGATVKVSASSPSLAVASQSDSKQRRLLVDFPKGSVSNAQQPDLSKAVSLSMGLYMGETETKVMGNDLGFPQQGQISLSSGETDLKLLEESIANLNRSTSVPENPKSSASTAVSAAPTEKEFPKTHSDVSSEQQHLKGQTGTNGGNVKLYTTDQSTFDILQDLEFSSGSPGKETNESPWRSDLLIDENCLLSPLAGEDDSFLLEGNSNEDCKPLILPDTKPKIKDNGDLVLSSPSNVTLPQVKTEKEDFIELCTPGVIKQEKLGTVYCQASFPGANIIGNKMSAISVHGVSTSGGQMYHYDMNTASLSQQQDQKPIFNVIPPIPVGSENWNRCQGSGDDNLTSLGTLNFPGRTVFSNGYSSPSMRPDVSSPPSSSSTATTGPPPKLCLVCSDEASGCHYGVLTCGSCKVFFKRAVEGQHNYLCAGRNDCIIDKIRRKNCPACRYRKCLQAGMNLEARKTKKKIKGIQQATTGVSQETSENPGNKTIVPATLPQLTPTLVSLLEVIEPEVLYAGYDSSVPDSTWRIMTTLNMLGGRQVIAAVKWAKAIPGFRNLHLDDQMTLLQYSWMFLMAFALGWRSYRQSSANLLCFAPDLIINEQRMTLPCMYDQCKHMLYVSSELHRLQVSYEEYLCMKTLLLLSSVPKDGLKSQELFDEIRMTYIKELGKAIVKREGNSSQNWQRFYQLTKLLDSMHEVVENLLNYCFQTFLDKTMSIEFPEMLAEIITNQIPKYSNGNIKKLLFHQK
Method in brief: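 Measures GR pathway activation through a GRE-beta-lactamase reporter stably integrated in HeLa cells, with 18 h compound treatment at 37 C and fluorescence detection using a FRET substrate.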

[20] = molecular target: Glucocorticoid receptor (Homo sapiens) (UniProt P04150); test: qHTS assay to identify small molecule antagonists of the glucocorticoid receptor (GR) signaling pathway (AID 720692; active means well fitted inhibition curve with a large enough effect in the signal ratio in the repeat runs, not every such curve was filed as active; the % refers to the signal ratio)
Method in brief: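 Tox21 10K library screened in concentration-response for blockade of dexamethasone (5 nM final)-induced GRE-bla reporter activity in HeLa cells; 18 h treatment, fluorescence read.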

Measured: Potency

CC(C)CC(C)CC(C)CC(C)COC(=O)c1ccccc1C(=O)OCC(C)CC(C)CC(C)CC(C)C (stereo unspecified)
inactive: [1] | [2] | [3] | [4] | [5] | [6] | [7] | [8] | [9] | [10] | [11] | [12] | [13] | [14] | [15] | [16] | [17]

CC(C)CC(=O)O
inactive: [1] | [2] | [3] | [4] | [5] | [18] | [6] | [7] | [9] | [10] | [11] | [12] | [13] | [14] | [15] | [16] | [17] | [19] | [20]

CCC(C=O)CC
inactive: [1] | [2] | [3] | [4] | [5] | [6] | [7] | [8] | [9] | [10] | [11] | [12] | [13] | [14] | [15] | [16] | [17] | [19]

CCCCCCCCCC(C)=O
inactive: [1] | [2] | [3] | [4] | [5] | [6] | [7] | [8] | [9] | [10] | [11] | [12] | [15] | [16] | [17] | [19] | [20]

CNC(=O)[C@H]1O[C@@H](n2cnc3c(NCc4cc(Cl)ccc4OCc4cc(C)no4)ncnc32)[C@H](O)[C@@H]1N
inactive: [1] | [2] | [3] | [4] | [5] | [6] | [7] | [8] | [9] | [10] | [11] | [12] | [13] | [14] | [15] | [16] | [17] | [19] | [20]

C=CCCCCCCCCCCCC
inactive: [1] | [2] | [3] | [4] | [5] | [18] | [6] | [7] | [9] | [10] | [11] | [12] | [14] | [15] | [16] | [17] | [19] | [20]

Cc1cccc2nccnc12
inactive: [1] | [2] | [3] | [4] | [5] | [6] | [7] | [8] | [10] | [11] | [12] | [13] | [14] | [15] | [16] | [17] | [19]

O=C(O)c1cc(Cl)cc([N+](=O)[O-])c1Cl
inactive: [1] | [2] | [3] | [4] | [5] | [6] | [7] | [8] | [9] | [10] | [11] | [12] | [13] | [14] | [15] | [16] | [17] | [19] | [20]

CNS(=O)(=O)CCc1ccc2[nH]cc(C3CCN(C)CC3)c2c1
inactive: [1] | [2] | [3] | [4] | [5] | [6] | [7] | [8] | [9] | [10] | [11] | [12] | [14] | [15] | [16] | [17] | [19] | [20]

COc1ccc(Br)c(C)c1
inactive: [1] | [2] | [3] | [4] | [5] | [18] | [7] | [8] | [9] | [10] | [11] | [12] | [13] | [15] | [16] | [17]

O=C(NCCc1c[nH]c2ccccc12)c1cccnc1
inactive: [1] | [2] | [3] | [4] | [5] | [6] | [7] | [8] | [9] | [10] | [11] | [12] | [13] | [15] | [16] | [17]

COCCOCCOCCOCCOCCO
inactive: [1] | [2] | [3] | [4] | [5] | [6] | [7] | [8] | [10] | [11] | [12] | [13] | [14] | [15] | [16] | [17] | [19]

c1ccc2nccnc2c1
inactive: [1] | [2] | [3] | [4] | [5] | [18] | [7] | [8] | [9] | [10] | [11] | [12] | [15] | [16] | [17]

NC(CO)C(=O)NNCc1ccc(O)c(O)c1O (stereo unspecified)
inactive: [1] | [2] | [3] | [4] | [5] | [6] | [7] | [8] | [9] | [10] | [11] | [12] | [13] | [14] | [15] | [16] | [17]

Cc1nc2n(c(=O)c1CCN1CCC(c3noc4cc(F)ccc34)CC1)CCC[C@H]2O
inactive: [1] | [2] | [3] | [4] | [5] | [18] | [7] | [8] | [9] | [10] | [11] | [12] | [14] | [15] | [16] | [17] | [19] | [20]
